Experimental data reported in PubChem BioAssay (Tox21).
Records with an inconclusive call do not appear. Active and inactive are the calls of the source. Unless noted, the call rests on the fitted dose curve; in most records, active means well fitted curve in the direction sought with a large enough effect in the repeat runs; inconclusive means weak or mixed curves; inactive means no such curve, though single readings can be large; an effect the other way counts as inactive or inconclusive.

What was measured:
[1] = qHTS assay to identify small molecule agonists of the vitamin D receptor (VDR) signaling pathway - cell viability counter screen (AID 743224); conditions: VDR-bla HEK293T viability, CellTiter-Glo luminescence, 16 h; series mostly up to 62.6 µM; further: nearly all actives have a fitted effect of over 50% in size; further: potency means the concentration at half of the fitted maximal effect
Outline: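 In parallel with the bla FRET readout, cytotoxicity toward VDR-bla cells after 16 h compound exposure was assessed by CellTiter-Glo, with luminescence recorded after a 30 min room-temperature incubation.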

[2] = qHTS assay to identify small molecule antagonists of the vitamin D receptor (VDR) signaling pathway - cell viability counter screen (AID 743225); conditions: VDR-bla HEK293T viability, CellTiter-Glo luminescence, 16 h; series mostly up to 61 µM; further: nearly all actives have a fitted effect of over 50% in size; further: potency means the concentration at half of the fitted maximal effect
Outline: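 Same-well multiplex: following 16 h treatment of HEK 293T cells carrying a UAS-driven beta-lactamase reporter with compound and agonist (3 nM final), and a 2 h FRET substrate step, CellTiter-Glo was added and luminescence read after 30 min.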

[3] = qHTS assay to identify small molecule agonists of the NFkB signaling pathway - cell viability counter screen (AID 1159515; calls by dose curve; further: nearly all actives have a fitted effect of over 55% in size); conditions: NFkB-bla ME-180 viability, CellTiter-Glo luminescence, 5 h; series mostly up to 61 µM
Outline: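 Plate 2,000 NFkB-bla ME-180 cells/well; incubate overnight. Add compounds, 5 hr at 37 C. Add FRET substrate, 1.5 hr RT. Add CellTiter-Glo, 30 min RT; read luminescence.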

[4] = qHTS assay to identify small molecule agonists of the endoplasmic reticulum stress response signaling pathway (AID 1159516; active means well fitted activation curve with a large enough effect in the signal ratio in the repeat runs, not every such curve was filed as active; the % refers to the signal ratio; further: potency means the concentration at half of the fitted maximal effect); conditions: ESRE-bla HeLa, ER stress beta-lactamase reporter, 5 h; series mostly up to 61 µM
Outline: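 Beta-lactamase expression from the ER stress response element in HeLa reporter cells is quantified with the LiveBLAzer B/G FRET substrate, read at 405 nm excitation after 2 hr at room temperature, following 5 hr compound treatment at 37 C.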

[5] = qHTS assay to identify small molecule agonists of the endoplasmic reticulum stress response signaling pathway - cell viability counter screen (AID 1159517; calls by dose curve; further: nearly all actives have a fitted effect of over 50% in size); conditions: ESRE-bla HeLa viability, CellTiter-Glo luminescence, 5 h; series mostly up to 61 µM
Outline: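 ESRE-bla HeLa cells (1,500/well) were plated overnight at 37 C and exposed to compounds for 5 hr. After the 2 hr beta-lactamase substrate read, CellTiter-Glo went into the same wells, and luminescence was read after 30 min at room temperature.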

[6] = qHTS assay to identify small molecule antagonists of the retinoid-related orphan receptor gamma (ROR-gamma) signaling pathway - cell viability counter screen (AID 1159520); conditions: Tet-on RORgamma CHO cells viability, ATP luminescence, 16 h; series mostly up to 92.4 µM; further: nearly all actives have a fitted effect of over 50% in size
Outline: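 Cytotoxicity was read from cellular ATP (CellTiter-Glo luminescence) after 16 hr at 37 C with 1 uM doxycycline induction. The inducer was added 2 hr after compound transfer to Tet-on ROR gamma CHO cells.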

[7] = molecular target: Nuclear receptor ROR-gamma (Homo sapiens) (UniProt P51449); test: qHTS assay to identify small molecule antagonists of the retinoid-related orphan receptor gamma (ROR-gamma) signaling pathway (AID 1159521; further: nearly all actives have a fitted effect of over 50% in size; further: potency means the concentration at half of the fitted maximal effect); conditions: Tet-on RORgamma CHO cells, RORE-luciferase, 16 h; series mostly up to 92.4 µM
Outline: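 Inducible-expression reporter assay: doxycycline (1 uM final) switched on RORγ in CHO cells bearing a ROR response element-luciferase construct, with test compounds present from 2 h beforehand. Decreased luminescence after 16 h defined antagonist activity.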

[8] = qHTS assay to identify small molecule agonists of the AP-1 signaling pathway - cell viability counter screen (AID 1159525; calls by dose curve; further: nearly all actives have a fitted effect of over 55% in size); conditions: ME-180 AP-1-bla cells viability, ATP luminescence, 5 h; series mostly up to 76.8 µM
Outline: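 Intracellular ATP by Cell Titer Glo luminescence (30 min, RT) in the same ME-180 AP-1-bla wells after the 5 h compound exposure at 37 °C. Normalised to tetra n-octyl ammonium bromide and DMSO controls.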

[9] = qHTS assay to identify small molecule agonists of the AP-1 signaling pathway (AID 1159526; calls by dose curve; further: potency means the concentration at half of the fitted maximal effect); conditions: ME-180 (cervical carcinoma) AP-1-bla reporter, beta-lactamase FRET ratio, 5 h; series mostly up to 76.8 µM
[10] = qHTS assay to identify small molecule agonists of the RXR signaling pathway - cell viability counter screen (AID 1159529); conditions: RXR-alpha-bla HEK293T viability, CellTiter-Glo, 16 h; series mostly up to 76.8 µM; further: nearly all actives have a fitted effect of over 50% in size; further: potency means the concentration at half of the fitted maximal effect
Outline: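 Counter screen: CellTiter-Glo luminescence. Cells: RXR-alpha-UAS-bla HEK 293T. Medium: 2% charcoal-stripped FBS. Treatment: 16 h, 37 C. Reagent incubation: 30 min, RT.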

[11] = qHTS assay to identify small molecule antagonists of the retinoid acid receptor (RAR) signaling pathway - cell viability counter screen (AID 1159551); conditions: C3RL4 cells viability, ATP luminescence (CellTiter-Glo), 6 h; series mostly up to 92.4 µM; further: nearly all actives have a fitted effect of over 35% in size
Outline: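 Viability of C3RL4 cells is quantified from ATP by luminescence after 6 h treatment at 37 C with compounds and 1 uM retinol.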

[12] = qHTS assay to identify small molecule antagonists of the retinoic acid receptor (RAR) signaling pathway (AID 1159552; further: nearly all actives have a fitted effect of over 50% in size); conditions: C3RL4 RARE luciferase reporter, retinol-stimulated, 6 h; series mostly up to 92.4 µM
Outline: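 Antagonism of retinol-induced RARE reporter activity was measured in C3RL4 cells. Exposure to compounds and 1 uM final retinol lasted 6 hr at 37 C, with luminescence as endpoint.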

[13] = qHTS assay to identify small molecule antagonists of the estrogen related receptor (ERR) signaling pathway from Tox21 library - cell viability counter screen (AID 1224834); conditions: ERR reporter cells viability, CellTiter-Fluor, 17.5 h; series mostly up to 92.4 µM; further: nearly all actives have a fitted effect of over 30% in size; further: potency means the concentration at half of the fitted maximal effect
Outline: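 In this quantitative HTS format, ERR cells receive compounds in DMSO and are incubated for 17.5 h at 37 C. Live-cell protease activity is then detected with CellTiter-Fluor.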

[14] = qHTS assay to identify small molecule agonists of the retinoic acid receptor (RAR) signaling pathway (AID 1159553); conditions: C3RL4 RARE luciferase reporter, agonist, 6 h; series mostly up to 73.3 µM; further: potency means the concentration at half of the fitted maximal effect
Outline: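 Compounds dissolved in DMSO were pinned onto C3RL4 cells seeded the previous day, and plates were held 6 hr at 37 C. RARE-driven luciferase output was then read by luminescence.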

[15] = molecular target: Retinoic acid receptor RXR-alpha (Homo sapiens) (UniProt P19793); test: qHTS assay to identify small molecule agonists of the RXR signaling pathway (AID 1159527; calls by dose curve; further: nearly all actives have a fitted effect of over 35% in size; further: potency means the concentration at half of the fitted maximal effect); conditions: HEK293T RXRa-UAS-bla, beta-lactamase ratio, 16 h; series mostly up to 76.8 µM
Outline: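 Compounds in DMSO were added to RXR-alpha-UAS-bla HEK 293T cells kept in 2% charcoal-stripped serum, and incubated 16 hr at 37 C with 5% CO2. Reporter signal came from a 2 hr B/G FRET substrate step.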

[16] = qHTS assay to identify small molecule antagonists of the estrogen related receptor signaling pathway with the pleiotropic PPARgamma coactivator (PGC) cell viability counter screen (AID 1224822;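 further: viability read after 17.5 h compound exposure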); conditions: ERR/PGC reporter cell line viability counter screen; series mostly up to 46.1 µM
Outline: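 Viable cell signal (CellTiter-Fluor, 30 min, 37 C/5% CO2) was measured in PGC/ERR cells after a 17.5 h compound incubation.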

Measured: Potency

Chain of Retinoic acid receptor RXR-alpha (Homo sapiens) (P19793 whole entry, looked up): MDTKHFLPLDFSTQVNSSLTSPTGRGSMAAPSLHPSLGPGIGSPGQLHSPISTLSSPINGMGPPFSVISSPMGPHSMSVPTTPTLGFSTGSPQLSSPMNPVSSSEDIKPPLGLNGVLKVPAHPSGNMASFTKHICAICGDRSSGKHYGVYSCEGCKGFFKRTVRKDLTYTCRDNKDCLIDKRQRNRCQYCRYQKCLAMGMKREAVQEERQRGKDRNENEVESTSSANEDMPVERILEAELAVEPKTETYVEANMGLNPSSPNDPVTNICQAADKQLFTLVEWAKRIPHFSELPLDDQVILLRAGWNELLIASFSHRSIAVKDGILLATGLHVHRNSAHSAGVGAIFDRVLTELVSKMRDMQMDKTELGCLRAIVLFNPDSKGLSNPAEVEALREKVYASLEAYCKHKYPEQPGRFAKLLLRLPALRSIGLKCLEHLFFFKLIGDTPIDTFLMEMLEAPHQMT

O=C(Cl)c1c(Cl)cccc1Cl
not listed: [14] | [15] | [16]
inactive: all other assays above

O=C1[C@H](CC[C@H](O)c2ccc(F)cc2)[C@@H](c2ccc(O)cc2)N1c1ccc(F)cc1
not listed: [13] | [14] | [15] | [16]
inactive: all other assays above

Cc1nc2ccccc2n1Cc1ccc(Cl)cc1
active: [7] 2.66 µM
not listed: [1] | [2] | [14] | [15] | [16]
inactive: all other assays above

CCCCC(CC)(CO)CO
not listed: [15] | [16]
inactive: all other assays above

COCCCCCCCCOCCC[Si](C)(O[Si](C)(C)C)O[Si](C)(C)C
active: [7] 17.2 µM
not listed: [1] | [2] | [12] | [13] | [14] | [16]
inactive: all other assays above

Nc1nc(CC(=O)O)cs1
active: [10] 21.9 µM
not listed: [13] | [14] | [15] | [16]
inactive: all other assays above

NCCCOCCOCCOCCCN
active: [7] 17.2 µM | [15] 43.6 µM
not listed: [10] | [16]
inactive: all other assays above

O=C(O)c1cccc(N(Cc2cccnc2)c2ccc(OC(F)F)c(OC(F)F)c2)c1
active: [7] 30.6 µM
not listed: [13] | [15] | [16]
inactive: all other assays above

CC(=O)c1c(C)c([N+](=O)[O-])c(C(C)(C)C)c([N+](=O)[O-])c1C
active: [15] 21.9 µM
not listed: [10] | [16]
inactive: all other assays above

O=C(c1ccccc1)c1ccc2n1CCC2C(=O)O (centres undefined)
not listed: [14] | [15]
inactive: all other assays above

CN(C)C/C=C(/c1ccc(Br)cc1)c1cccnc1
not listed: [10] | [12]
inactive: all other assays above

CNCC[C@@H](Oc1ccccc1C)c1ccccc1
active: [9] 21.3 µM
not listed: [1] | [10] | [12] | [16]
inactive: all other assays above

CCCCOC(=O)/C=C\C(=O)OCCCC
not listed: [10] | [12] | [14] | [16]
inactive: all other assays above

CCN(CC)C(C)=O
not listed: [2] | [15] | [16]
inactive: all other assays above

COc1ccc(C(C)=O)cc1
not listed: [15] | [16]
inactive: all other assays above

C1=Cc2ccccc2C1
not listed: [10] | [13] | [16]
inactive: all other assays above

N[C@H]1C(O)O[C@H](CO)[C@H](O)[C@@H]1O (some centres undefined)
not listed: [15] | [16]
inactive: all other assays above

CCCC(=O)OCC
not listed: [1] | [14] | [15] | [16]
inactive: all other assays above

Cc1ccc(C)o1
not listed: [14] | [15] | [16]
inactive: all other assays above

Nc1nc(N)c2nc(CNc3ccc(C(=O)N[C@@H](CCC(=O)O)C(=O)O)cc3)cnc2n1
active: [1] 0.0288 µM | [2] 0.0288 µM | [4] 51.3 µM
not listed: [15] | [16]
inactive: all other assays above

CC(C(=O)O)c1ccc(C(=O)c2ccccc2)s1 (centres undefined)
active: [14] 8.41 µM
not listed: [15] | [16]
inactive: all other assays above

CC(C)(C)c1cc(CCC(=O)OCC(COC(=O)CCc2cc(C(C)(C)C)c(O)c(C(C)(C)C)c2)(COC(=O)CCc2cc(C(C)(C)C)c(O)c(C(C)(C)C)c2)COC(=O)CCc2cc(C(C)(C)C)c(O)c(C(C)(C)C)c2)cc(C(C)(C)C)c1O
not listed: [2] | [13] | [15] | [16]
inactive: all other assays above

O=C(Cl)c1ccc([N+](=O)[O-])cc1
not listed: [2] | [10] | [16]
inactive: all other assays above

N=C(N=C(N)N)N1CCOCC1
not listed: [10] | [16]
inactive: all other assays above

CCCCCCCCN(C)C
not listed: [15] | [16]
inactive: all other assays above

CC(=O)/C(C)=C/C1C(C)=CCCC1(C)C (centres undefined)
not listed: [15] | [16]
inactive: all other assays above

CN1CCC(OC(c2ccccc2)c2ccccc2)CC1
not listed: [10] | [11] | [16]
inactive: all other assays above

O=CNc1ccccc1
not listed: [15] | [16]
inactive: all other assays above

CC(=O)NCCCS(=O)(=O)O
not listed: [14] | [15] | [16]
inactive: all other assays above

O=c1[nH]cnc2ccccc12
not listed: [11] | [13] | [16]
inactive: all other assays above

C=CC[N+]1([C@H]2C[C@H]3[C@@H]4CC[C@H]5C[C@H](OC(C)=O)[C@@H](N6CCCCC6)C[C@]5(C)[C@H]4CC[C@]3(C)[C@H]2OC(=O)CC)CCCCC1
not listed: [10] | [12] | [14] | [16]
inactive: all other assays above

Cc1cc(C)c(S(=O)(=O)O)cc1N=Nc1cc(S(=O)(=O)O)c2ccccc2c1O
active: [13] 54.5 µM
not listed: [11] | [12] | [14] | [16]
inactive: all other assays above

CCN(CC)CCOC(=O)C1(c2ccccc2)CCCC1
not listed: [10] | [11] | [13] | [16]
inactive: all other assays above

CCCCCCCCCCCCCCCC(=O)OC/C=C(C)/C=C/C=C(C)/C=C/C1=C(C)CCCC1(C)C
not listed: [15] | [16]
inactive: all other assays above

Cc1ncsc1CCO
not listed: [14] | [15] | [16]
inactive: all other assays above

COCCO
not listed: [10] | [16]
inactive: all other assays above
